According to PubChem BioAssay (NCI):
The panel holds about 83,000 compounds, 20% with a hit somewhere; the sample as a whole holds those more often.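 Step 1: grow cells in 96-well plates. Step 2: add test compound at a single concentration. Step 3: incubate 48 h. Step 4: record percent growth.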 Activity calls are given as the source filed them. The calls were made as follows: active = growth percent below 10; inactive = the rest.

These compounds were tested on HL-60(TB) leukemia (assay: NCI-60 one-dose screen, 48 h (100 = growth as untreated, 0 = no growth, -100 = all killed)). Conditions: 10 µM unless noted.

With Cc1ccc(N)c(O)c1 as the compound, how does the growth read?
The growth was 128% (inactive).

With CCOC(=O)c1c(-c2ccc(O)cc2)c(C#N)c2c(C#N)c(N)nn2c1N as the compound, how does the growth read?
Its growth is 22.5% (inactive).

For O=C1C[C@H](c2ccccc2)[C@H](c2ccccc2)C1, which growth is on record?
The growth was 88.1% (inactive).

How did the growth turn out when O=S(=O)(Nc1ccc(I)cc1F)c1ccc(-c2cnc(C3CC3)o2)cc1 was run?
Its growth is 17.1% (inactive).

With COC(c1ccc2ccccc2c1)C(C)C(F)F (stereo not given) as the compound, how does the growth read?
The growth was 103% (inactive).

Which growth does the source give for Nc1n[nH]c2cccc(C#Cc3cccc(C(=O)Nc4ccc(CN5CCOCC5)c(C(F)(F)F)c4)c3)c12 here?
The growth was 7.67% (active).

How did the growth turn out when O=c1onc(-c2ccccc2)c2ccccc12 was run?
Its growth is 86.8% (inactive).

With CCN1C(=O)N(CC)C2Nn3c(s/c(=C4\C(=O)Nc5ccccc54)c3=O)=NC21 (stereo not given) as the compound, how does the growth read?
Its growth is 27.8% (inactive).

With N#C/C(=C\c1ccc(Br)cc1)c1cc2ccccc2[nH]1 as the compound, how does the growth read?
The growth was 98.2% (inactive).

How did the growth turn out when COCc1nc(NS(=O)(=O)c2ccc(N)cc2)nc(C)c1Br was run?
Its growth is 114% (inactive).

Which growth does the source give for CC1(C)C2CCC(O)(C(=O)O)C1C2 (stereo not given) here?
The growth was 107% (inactive).

With COc1ccc(CNC(=O)C(=O)[C@H](Cc2ccccc2)NC(=O)c2[nH]c3ccccc3c(=O)c2C)cc1 as the compound, how does the growth read?
The growth was 110% (inactive).

For CNc1ncc(-c2ccc(C(F)(F)F)cc2)c(NC2CCCCCC2)n1, which growth is on record?
The growth was 57% (inactive).

Which growth does the source give for N=C(N)SCc1c2ccccc2c(CSC(=N)N)c2ccccc12 here?
The growth was 20.8% (inactive).

With Cc1nnc(/N=C2\NC(=O)/C(=C/C=C/c3ccccc3)S2)s1 as the compound, how does the growth read?
The growth was 75.3% (inactive).

CCCCCCN1CSC(=S)N(CCCCCC)C1 was tested. Which growth did it give?
The growth was 112% (inactive).

CCOC(=O)/C=C\C(=O)NC(N)=O was tested. Which growth did it give?
Its growth is 74.9% (inactive).

With CCCCCCCCCCCCCCCCCCOCC(COP(=O)([O-])OCC[N+](C)(C)C)OC (stereo not given) as the compound, how does the growth read?
The growth was 46.4% (inactive).

For CCNCC(C)(C)O, which growth is on record?
The growth was 102% (inactive).

How did the growth turn out when COc1ccc(/C=C2\CCC3C(CCCC34OCCO4)C2=O)cc1 (stereo not given) was run?
Its growth is 78.3% (inactive).

Which growth does the source give for COC(=O)C(Cc1ccccc1)NC(=O)NC(=O)NC(=O)CI (stereo not given) here?
The growth was -51.3% (active).

For [N-]=[N+]=NCc1cccc(/C(O)=C/C(=O)C(=O)O)c1, which growth is on record?
The growth was 17.3% (inactive).

O=C(C1CCC1)N1N=C(c2ccc(-n3ccc(C(F)(F)F)n3)cc2)CC1c1ccc[nH]1 (stereo not given) was tested. Which growth did it give?
Its growth is 97.8% (inactive).

For CSc1ccc(-c2cc(-c3ccc(NC(=O)CCCN4CCCC4)cc3)nc(-c3ccc(NC(=O)CCCN4CCCC4)cc3)c2)cc1, which growth is on record?
Its growth is 60.8% (inactive).

How did the growth turn out when O=S(=O)(NCCCNc1nccc(-n2ccc3cccnc32)n1)c1cccc(C(F)(F)F)c1 was run?
The growth was 109% (inactive).

O=C(Nc1ccccc1)Nc1ncnc2c1ncn2-c1ccccc1 was tested. Which growth did it give?
The growth was 100% (inactive).

For O=[N+]([O-])/C(=C/C=C/c1ccccc1)c1ccccc1, which growth is on record?
The growth was -2.71% (active).

With CCCc1cc(=O)n2c(C(=O)Nc3ccc(F)cc3)c(C(=O)Nc3ccc(F)cc3)sc2n1 as the compound, how does the growth read?
Its growth is 106% [30 µM] (inactive).

With COc1cccc(/C=C/C(=O)c2cc3c(N)c(C(=O)Nc4cccc(Cl)c4C)sc3nc2C)c1 as the compound, how does the growth read?
Its growth is 0.771% (active).

How did the growth turn out when CCOC(=O)CNC1=C(Cl)C(=O)N(Cc2ccc(Cl)cc2)C1=O was run?
The growth was 105% (inactive).

O=C(CN1C(=O)NC2NC(=O)NC21)N/N=C/c1cccc([N+](=O)[O-])c1 (stereo not given) was tested. Which growth did it give?
The growth was 99.1% (inactive).

How did the growth turn out when CC1CCC(n2cnc3c(Cl)ncnc32)O1 (stereo not given) was run?
The growth was 112% (inactive).

How did the growth turn out when COc1cc(C=Nc2oc(-c3ccccc3)c(-c3ccccc3)c2C#N)cc(CN2CCCC2)c1O was run?
The growth was 102% (inactive).

Which growth does the source give for C/C(=N\NC(=O)c1ccncc1)c1ccc(N)cc1 here?
Its growth is 90.2% (inactive).

With Cc1nc(Nc2ccc(NC(=S)Nc3ccccc3)cc2)nc2nc(Nc3cccc(Cl)c3)[nH]c(=O)c12 as the compound, how does the growth read?
Its growth is 57.1% (inactive).

Cc1ccc(C(=O)Nc2ccc(CN3CCN(C)CC3)c(C(F)(F)F)c2)cc1C#Cc1cnc(N)cc1C#N was tested. Which growth did it give?
The growth was -53.5% (active).

Which growth does the source give for CCCCCCNC(=O)Oc1ccc(/C(=C(\C)c2ccccc2)c2ccc(OCCCN(C)C)cc2)cc1 here?
The growth was 78% (inactive).

CCCO/N=C/c1ccccn1 was tested. Which growth did it give?
The growth was 94.8% (inactive).

With O=c1[nH]c(=O)c2[nH]c(=O)[nH]c2[nH]1 as the compound, how does the growth read?
The growth was 100% (inactive).

Which growth does the source give for CCCCCCCCCCCCCCCCCCn1cc(COc2ccc(C=O)cc2)nn1 here?
The growth was 86.7% (inactive).
